A selection: hits, their analogues and other compounds. The true share with any hit is near 10%.
ALDH1A1 inh – qHTS Assay for Inhibitors of Aldehyde Dehydrogenase 1 (ALDH1A1); AID 1030, 2008; 7.3% of 220,000 active; Potency, µM (titrated, usually from 75.3 µM), for inactives: top-dose activity, negative = inhibition, hits mostly inhibitors; Aldehyde dehydrogenase 1A1 (Homo sapiens), P00352; Purified ALDH1A1, NADH fluorescence, propionaldehyde substrate;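 also: potency is read from the fitted curve at half-maximal effect; plate controls were no enzyme wells and a reference inhibitor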
ALOX12 inhib – qHTS Assay for Inhibitors of 12-hLO (12-human lipoxygenase) | purified 12-hLO, xylenol orange hydroperoxide absorbance | Potency, µM (titrated, usually from 57.1 µM), inactives show at the highest dose activity change, negative = inhibition, usual class: inhibitors | Polyunsaturated fatty acid lipoxygenase ALOX12 (Homo sapiens), P18054 | 0.12% of 150,000 active; active = well fitted inhibition curve with a large enough effect; inconclusive = small, poorly fitted or top-dose-only effect; also: potency is read from the fitted curve at half-maximal effect; nearly all actives have a fitted effect of over 55% in size
Target sequence (P18054 whole entry, looked up): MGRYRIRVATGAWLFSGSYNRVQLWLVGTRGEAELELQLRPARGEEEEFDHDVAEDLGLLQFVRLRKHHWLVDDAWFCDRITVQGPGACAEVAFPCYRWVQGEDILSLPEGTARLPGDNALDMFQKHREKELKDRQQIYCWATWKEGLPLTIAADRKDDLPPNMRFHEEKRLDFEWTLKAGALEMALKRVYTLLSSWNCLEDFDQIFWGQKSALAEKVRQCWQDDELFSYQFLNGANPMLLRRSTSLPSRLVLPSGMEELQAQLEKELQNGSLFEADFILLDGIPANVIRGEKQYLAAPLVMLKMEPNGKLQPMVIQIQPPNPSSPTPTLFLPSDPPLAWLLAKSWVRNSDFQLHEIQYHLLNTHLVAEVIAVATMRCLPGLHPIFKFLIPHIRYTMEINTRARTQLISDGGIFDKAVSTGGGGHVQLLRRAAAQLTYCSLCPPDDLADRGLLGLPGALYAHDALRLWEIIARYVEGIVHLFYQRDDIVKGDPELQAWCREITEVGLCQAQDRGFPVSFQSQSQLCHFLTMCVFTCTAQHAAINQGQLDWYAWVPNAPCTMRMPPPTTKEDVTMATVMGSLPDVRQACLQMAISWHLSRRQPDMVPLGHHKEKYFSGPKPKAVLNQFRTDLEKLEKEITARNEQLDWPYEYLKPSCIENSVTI
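Purified human 12hLO (150 nM final) was preincubated with compounds for 15 min at room temperature in 25 mM Hepes pH 7.0, 0.01% Triton X-100, then reacted with 40 uM arachidonic acid for 30 min. Hydroperoxide was detected with ferrous iron/xylenol orange.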
PNC assembly inh – High Content Assay for Compounds that inhibit the Assembly of the Perinucleolar Compartment. 3.1% of 140,000 active. PC3M PTB-GFP, PNC prevalence imaging, 16 h; active compounds read low. activity change (PNC), negative = inhibition, % at 10 µM;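 active = readout at or below -70, meaning at least 70% loss of cells showing the perinucleolar compartment, a nuclear body marking cancer cells; inconclusive = readout between -30 and a set limit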;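 also: plate controls were DMSO wells for no effect and camptothecin positive control wells for full effect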
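PC3M cells stably expressing PTB-GFP, 750–1000 cells/well, treated 16 h at 37 °C with compound (23 nl of library stock), in duplicate. After paraformaldehyde fixation and Hoechst stain, imaged at 20x; PNC prevalence scored by image analysis.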
LMNA splice mod – qHTS Assay for Modulators of Lamin A Splicing; AID 1487, 2009; Potency, µM (series often up to 46.1 µM), for inactives: at the top dose ratio change, negative = inhibition, actives largely listed as inhibitors; HeLa LMNA splicing GFP/RFP minigene ratio, 48 h; 0.01% of 200,000 active; active = well fitted inhibition curve with a large enough effect in the signal ratio, with a control signal flat, not every such curve was filed as active; inconclusive = small, poorly fitted or top-dose-only effect, or effect the other way, or a change in a side signal; the % refers to the signal ratio; also: potency is read from the fitted curve at half-maximal effect
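S3 HeLa stable clones carrying a lamin A-EGFP splicing minigene plus DsRed2 were seeded at 600 cells/well in Opti-MEM with 2% FBS, pin-dosed and incubated 48 h at 37°C. Acumen cytometry (488 nm) gave the GFP/RFP total-intensity ratio.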
HPGD block – qHTS Assay for Inhibitors of HPGD (15-Hydroxyprostaglandin Dehydrogenase). 15-hydroxyprostaglandin dehydrogenase [NAD(+)] (Homo sapiens), P15428. purified HPGD, NADH fluorescence kinetic, PGE2 substrate. Potency, µM, inactives show at the top dose activity change, negative = inhibition, usual class: inhibitors. 4.3% of 150,000 active; also: potency is read from the fitted curve at half-maximal effect
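NADH formation kinetics: reaction with 30 uM PGE2 and 1 mM NAD+ (final), 20 nM enzyme, Tris-HCl pH 8 with Tween 20, after 15 min compound preincubation at room temperature. Fluorescence change, last versus first of five reads.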
* hit, by the source's call; ? = inconclusive; · = no result given; ! = not active in a repeat; [ ] = remark or other dose. Unless noted, calls follow the shape of the dose curve; as a rule, active = well fitted inhibition curve with a large enough effect (not every such curve was filed as active); inconclusive = small, poorly fitted or top-dose-only effect, or another doubt; inactive = no such curve, though single readings can be large or run the other way. Unless noted, % is scaled to controls: 0 for no effect and ±100 for the full control effect.

SMILES | ALDH1A1 inh | ALOX12 inhib | PNC assembly inh | LMNA splice mod | HPGD block
CN(C)CCCN1C(=O)C(=O)/C(=C(/O)c2ccncc2)C1c1cccnc1 (stereo unspecified) | -3% | 1% | 50 | 4% | -12%
CC(=O)CCc1c(C)nc2ccc(C)cc2c1Cl | 11% | · | · | · | ·
COC(=O)CCNC(=O)N1CCN(c2nnc(C)c3c(C)n(-c4ccccc4)nc23)CC1 | · | · | · | -6%[46 µM] | ·
CCN(CC)c1ccc(/C=N/NC(=O)c2ccc([N+](=O)[O-])cc2)cc1 | 28µM* | · | · | · | ·
Cc1ccc(N/C=C/C(=O)c2sc(-c3ccccc3)nc2C)cc1 | 11µM* | -8% | 9 | ? | -2%
Nc1c(C(=O)NCCc2ccccc2)nnn1CC(=O)Nc1ccc(Cl)cc1 | · | · | · | -1%[46 µM] | ·
COc1cccc(NC(=O)N[C@@H](Cc2ccccc2)C(=O)O)c1 | 12% | -6% | -19 | 9% | -2%
O=C(c1ccc(COc2ccccc2Br)o1)N1CCCCCC1 | 16µM* | -8% | 26 | -10% | 14µM*
CC(Oc1ccccc1)C(=O)Nc1ccccc1C(=O)OCc1cc(=O)n2nc(C(C)C)sc2n1 (stereo unspecified) | · | · | · | -12%[46 µM] | ·
COc1cccc(OCC(=O)Nc2ccccc2NC(C)=O)c1 | ? | 4% | -6 | 6% | -5%
CC(C)c1ccc(NCCC(=O)c2cccs2)cc1 | 2.8µM* | -4% | ? | 5% | -11%
Cn1c(CSc2nnc(SCc3ccccc3)s2)nc2ccccc21 | 25µM* | -5% | 27 | ? | -26%
Cc1cc(N2C(=O)C=CC2=O)c([N+](=O)[O-])cc1C | 0.79µM* | -19% | -20 | -2% | 2.8µM*
Cc1ccc(S(=O)(=O)Oc2ccccc2/C=C2\SC(=O)NC2=O)cc1 | 13µM* | · | · | · | ·
CCCCn1c(SCC(=O)NCc2ccco2)nnc1-c1ccoc1C | -12% | -6% | 36 | -7% | -8%
O=C(NCc1cccnc1)c1ccc(NC(=O)c2ccco2)cc1 | 10% | 4% | 36 | -12% | -8%
CCOc1ccc(NCc2nnc(SCc3ccc(Cl)cc3)n2-c2ccccc2)cc1 | 16µM* | 1% | -27 | ? | -5%
Cn1nc(-c2ccc(Cl)cc2)c2cc(C(=O)NC3CC3)sc21 | ? | 6% | -86* | 14% | -16%
C/C(=C\c1ccccc1)C(=O)N1CCN(c2cccc(C(F)(F)F)c2)CC1 | 5% | -2% | -91* | ? | 25µM*
COc1ccc(CCNc2ncnc3onc(C)c23)c(OC)c1 | · | · | · | -5%[46 µM] | ·
CCOc1cccc(C2c3[nH]c4ccccc4c3CCN2C(=O)CSc2ccccc2)c1 (stereo unspecified) | · | · | · | 0%[46 µM] | ·
COc1ccc(/C=C2\CN(Cc3ccccc3)C/C(=C\c3ccc(OC)cc3OC)C2=O)c(OC)c1 | 18µM* | -18% | 18 | -7% | -14%
CCN1C(=O)c2cccc3c(S(=O)(=O)Nc4ccccc4)ccc1c23 | 1µM* | -14% | -27 | -9% | -15%
O=C(NCc1cccc(Cl)c1)c1ccc2c(c1)OCO2 | 2% | 2% | ? | -10% | -26%
CCn1c(N)c(C(=O)NCCOC)sc1=S | 25µM* | -10% | 0 | 6% | ?
SMILES | ALDH1A1 inh | ALOX12 inhib | PNC assembly inh | LMNA splice mod | HPGD block
COc1ccc(-c2cc(C(=O)Oc3ccc(C#N)cc3)no2)cc1 | · | · | · | -16%[46 µM] | ·
CCCCN(CC)C(=O)c1cc2c(=O)n3ccccc3nc2n1C | · | · | · | 1%[46 µM] | ·
Cc1ccc(C(c2nnnn2CC2CCCO2)N2CCN(C(=O)c3ccco3)CC2)cc1 (stereo unspecified) | 16µM* | -1% | 30 | 7% | -3%
CC(C)C[C@H]1COC(c2ccc(Br)cc2)=N1 | 4% | 1%[0.00818 µM] | · | · | -14%
Cc1ccc(Cn2c(CO)cnc2SCC(=O)Nc2ccc(C)c(Cl)c2)cc1 | · | · | · | 6%[46 µM] | ·
O=C(Nc1ccc(N2CCN(c3ccc(F)cc3)CC2)c(C(=O)O)c1)c1cccs1 | · | · | · | 1%[46 µM] | ·
Cc1oc(-c2ccccc2Cl)nc1CSCC(=O)N1CCCC1 | ? | 4% | -109* | ? | -16%
COc1ccc(/C=C2\N=C(SC)NC2=O)cc1 | -8% | -28% | -18 | 7% | 22µM*
CCOc1ccc(NC(=O)CSC2=Nc3ccccc3C3=NC(CC(=O)NCc4ccccc4OC)C(=O)N23)cc1 (stereo unspecified) | · | · | · | 1%[46 µM] | ·
O=C(C1CC1)N1CCN(c2ccnc3cc(Cl)ccc23)CC1 | 42% | · | · | 9%[46 µM] | ·
COC(=O)CN1C(=O)S/C(=C/c2ccc(N3CCCCC3)o2)C1=O | 0.28µM* | -7% | 8 | ? | -11%
Cc1nc(-c2ccc(NS(C)(=O)=O)cc2)cs1 | 12% | -1% | -80* | 8% | 16µM*
C/C(=N\NC(=S)NC1CCCCC1)c1ccccc1 | 0% | ? | -100* | ? | -10%
COC(=O)c1ccc(/C=N/OCC(=O)NC2CCCCCCC2)cc1 | -4% | -1% | 46 | 17% | 28µM*
CC(Nc1oc(-c2ccccc2)nc1-c1ccc(C(F)(F)F)cc1)c1ccccc1 (stereo unspecified) | 6% | 0% | · | · | -10%
COc1cccc(NC(=O)CSc2nc3c(oc4ccccc43)c(=O)[nH]2)c1 | -7% | 1% | -14 | -1% | 16µM*
CCOC(=O)C1CCCN(c2c(N3CCN(c4ccccn4)CC3)c(=O)c2=O)C1 (stereo unspecified) | -4% | -7% | ? | 4% | -5%
NNC(=O)c1ccncc1 | -3% | -4% | 17 | -11% | -12%
Cc1nc(-c2ccc(NS(=O)(=O)c3ccccc3)cc2)cs1 | 6% | · | · | · | ·
CN(C(=O)c1ccc2c(=O)n3c(nc2c1)CCCCC3)c1ccccc1 | 6% | -3% | -100* | -3% | -15%
Cc1ccc(Cl)cc1NC(=O)CCCN1C(=O)c2cccnc2C1=O | -5% | · | · | ? | ·
COc1ccc(-c2onc3ccc(Cl)cc23)cc1 | 20µM* | -15% | -14 | -4% | ?
Cc1cc(C)cc(OCCSc2nc3ccc(NC(=O)c4ccc5c(c4)OCO5)cc3s2)c1 | · | · | · | 29%[46 µM] | ·
Cc1ccc(S(=O)(=O)n2ccc3cccnc32)cc1 | 3% | -4% | -100* | -2% | -8%
COc1ccc(C)cc1Nc1ccc(C(=O)O)cc1[N+](=O)[O-] | 3% | · | · | · | ·
SMILES | ALDH1A1 inh | ALOX12 inhib | PNC assembly inh | LMNA splice mod | HPGD block
COc1ccc(OC)c(CNS(=O)(=O)c2ccc3c(c2)CCCN3C(C)=O)c1 | · | · | · | -15%[46 µM] | ·
CCOC(=O)c1[nH]c2ccc(OC)cc2c1NC(=S)N1CCN(c2cccc(Cl)c2)CC1 | ? | -2% | ? | -6% | -17%
CCC1C(C#N)=C(N)OC2=C1C(=O)CC(C)(C)C2 (stereo unspecified) | -11% | -1% | ? | 1% | -22%
COC(=O)CC1C2(C)CC34OC5(C)O[C@@]6(C7/C(=C(/OC)C(C)C)C(=O)OC(c8ccoc8)[C@@]7(C)C(OC(=O)C(C)C)C(OC)[C@]6(O5)[C@@]13C)C(OC)[C@]4(OC)C2OC(C)=O (stereo partly specified) | 3% | -5% | · | · | -9%
O=C(NC(=S)N1CCCCC1)C12CC3CC(CC(C3)C1)C2 | -10% | -21% | -24 | -6% | -11%
O=C(Cc1coc(-c2ccc(F)cc2)n1)NC1CCCCC1 | 9% | -2% | 26 | -10% | 18µM*

Source: PubChem BioAssay
